Source: PubChem BioAssay AID1645849 (National Center for Advancing Translational Sciences (NCATS), 2021)
Results filed as inconclusive are left out. The source made the active and inactive calls. Calls come from the whole dose curve; as a rule, active = well fitted inhibition curve with a large enough effect in the repeat runs; inconclusive = weak or mixed curves; inactive = no such curve, though single readings can be large or run the other way.

Experiment: Comparison of Janus kinase inhibitors to block the type I interferon pathway in human skeletal muscle cells: JAK inhibition assay
Settings: IFN pathway HiBiT reporter; series mostly up to 45.9 µM; activity change, negative = inhibition: at the top concentration
Description: Assay Submitter: Travis B. Kinder Ph.D.
National Center for Advancing Translational Sciences (NCATS)
The family of Janus kinases (JAK1, JAK2, JAK3, TYK2) mediate signal transduction from cytokine receptors through phosphorylation and activation of intracellular signaling pathways and transcription factors. Small molecule antagonists of JAKs (jakinibs) have been developed with varying selectivity for the use in malignancies and immune regulation. […] We have assayed a library of 48 jakinibs for their ability to inhibit the JAK1/TYK2-dependent type I interferon (IFN) - major histocompatibility complex (MHC) class I pathway in human skeletal muscle cells genome-engineered to fuse a pro-luminescent HiBiT peptide to endogenous MHC class I.
The assay utilized CRISPR/Cas9 genome-engineered immortalized human myoblasts, C25cl48, where a pro-luminescent reporter HiBit was fused to the C-terminus of endogenous MHC class I allele HLA-B*08:01 (HLA-B HiBit myoblasts) (Kinder et al., 2020). HiBit is an 11 amino acid fragment of NanoLuc luminescent reporter (Promega Corporation), and when complexed to the larger LgBit fragment, the reconstituted enzyme produces light in the presence of furimazine substrate. Briefly, HLA-B HiBit myoblasts were plated into 1536-well plates, treated with 4.0 ng/ml human IFN-beta and 48 jakinibs in an 11-point, 1:3 titration with a high final concentration of 46 uM. After 24 hrs of treatment, cells were assayed by Nano-Glo HiBiT Lytic Detection System (Promega) and luminescence measured by a ViewLux 1430 Ultra HTS (Perkin Elmer).
Kinder TB, Dranchak PK, Inglese J. High-Throughput Screening to Identify Inhibitors of the Type I Interferon-Major Histocompatibility Complex Class I Pathway in Skeletal Muscle. ACS Chem Biol. 2020 Jul 17;15(7):1974-1986. doi: 10.1021/acschembio.0c00343
PROTOCOL TABLE (as described by Inglese et al., 2007)
SEQUENCE No. (e.g., 1, 2, 3, etc.); PARAMETER (e.g., Cells, Incubation, Reagent, etc.); VALUE; DESCRIPTION
1a; Cells; 5 uL; Seed 250 cells/well with a Multidrop Combi (Thermo Scientific) into two Greiner 1536 well white/solid bottom, high base, TC plates (789173-F) in 5 ul/well of growth medium (GM) without dexamethasone into columns 1+2
1b; Cells; 5 uL; Seed 250 cells/well with a Multidrop Combi (Thermo Scientific) into two Greiner 1536 well white/solid bottom, high base, TC plates (789173-F) in 5 ul/well of GM without dexamethasone + 4 ng/ml IFN-beta into columns 3 - 48. Add metal lids with gas-exchange holes
2; Incubate; 30 min; Incubate at 37C, 5% CO2, 95% RH
3; Compounds; 23 nl; Transfer DMSO control and library compounds in DMSO with Pin Tool (Wako)
4; Incubate; 24 hrs; Incubate at 37C, 5% CO2, 95% RH
5; Dispense; 2.5 ul; Add HiBit lytic reagent with a BioRAPTR FRD (Beckman Coulter)
6; Incubate; 10 min; Incubate in the dark at ambient temperature for lysis
7; Detector; 5 sec; Measure luminescence with ViewLux 1430 Ultra HTS (Perkin Elmer). Settings: Exposure = 5 sec, Gain = High, Speed = Slow, Binning = 2X
NOTES (numbers refer to sequence above)
1; HLA-B HiBit myoblasts cultured in GM - 4:1 ratio DMEM Glutamax (Thermo Fisher, 10566) : M199 (Thermo Fisher, 11150), 10% FBS (Hyclone Standard), 1% Pen/Strep, 50 ug/ml fetuin, 10 ng/ml hEGF, 1 ng/ml bhFGF, 10 ug/ml insulin, 0.4 ug/ml dexamethasone (supplements from Promocell, C-39360). […] Recombinant human IFN-beta (Peprotech, 300-02BC) was reconstituted in water, diluted in GM, and aliquots stored at -80C until day of use.
3; Control plate contained DMSO in columns 1 and 4, digitonin (Sigma, D141) cytotoxicity control in DMSO at 20 mM in column 2, and ruxolitinib (Selleckchem, S1378) inhibitor control in DMSO 16-point, 1:2 titration, high concentration = 17 mM in column 3. Digitonin and ruxolitinib stocks were reconstituted at 20 and 50 mM in DMSO and aliquots stored at -20C. Forty-eight compounds were added in an 11-point, 1:3 titration with a high final concentration of 46 uM by Pintool (Wako) from one library plates and one DMSO control plate
[…]

Question: For `Cc1oncc1C(=O)Nc1ccc(C(F)(F)F)cc1`, which Potency is on record?
Answer: Its Potency is 17.2 µM (active).

Question: With `NC(=O)c1cnc2[nH]ccc2c1NC1C2CC3C[C@H]1CC(O)(C3)C2` (some centres undefined) as the compound, how does the Potency read?
Answer: Its Potency is 1.72 µM (active).

Question: For `NC(=O)c1nc(-c2c(F)cccc2Cl)oc1Nc1ccc(C(=O)N2CCOCC2)cc1`, which Potency is on record?
Answer: The Potency was 5.23 µM (active).

Question: For `N#CCC1(n2cc(-c3ncnc4[nH]ccc34)cn2)CN(C2CCN(C(=O)c3ccnc(C(F)(F)F)c3F)CC2)C1`, which Potency is on record?
Answer: Its Potency is 0.861 µM (active).

Question: Which Potency does the source give for `Cn1cc(Nc2nccc(N3C[C@H]4CC[C@@H](C3)N4C(=O)[C@@H]3CC3(F)F)n2)cn1` here?
Answer: Its Potency is 3.56 µM (active).

Question: Which Potency does the source give for `C[C@@H]1CCN(C(=O)CC#N)C[C@@H]1N(C)c1ncnc2[nH]ccc12` here?
Answer: Its Potency is 2.16 µM (active).

Question: Which Potency does the source give for `CC[C@@H]1CN(C(=O)NCC(F)(F)F)C[C@@H]1c1cnc2cnc3[nH]ccc3n12` here?
Answer: Its Potency is 0.33 µM (active).

Question: With `COc1cc2ncnc(Nc3ccc(O)cc3)c2cc1OC` as the compound, how does the “activity change, negative = inhibition” value read?
Answer: The value was -22.8% (inactive).

Question: With `Cc1cnc(Nc2ccc(N3CCN(C)CC3)cc2)nc1Nc1cccc(S(=O)(=O)NC(C)(C)C)c1` as the compound, how does the Potency read?
Answer: The Potency was 2.43 µM (active).

Question: For `[2H]C([2H])([2H])NC(=O)c1nnc(NC(=O)C2CC2)cc1Nc1cccc(-c2ncn(C)n2)c1OC`, which Potency is on record?
Answer: Its Potency is 0.0711 µM (active).

Question: For `CC1(C)CN(C(=O)c2ccc(-c3cccc4nc(NC(=O)C5CC5)nn34)cc2)C1`, which Potency is on record?
Answer: Its Potency is 7.67 µM (active).

Question: For `Cc1cc(Nc2cc(CN3CCOCC3)c3nc(C)c(Cc4ccc(Cl)cc4F)n3n2)n[nH]1`, which Potency is on record?
Answer: The Potency was 14.2 µM (active).

Question: Which Potency does the source give for `CCCS(=O)(=O)NC1CC(N(C)c2ncnc3[nH]ccc23)C1` (centres undefined) here?
Answer: The Potency was 3.7 µM (active).

Question: With `CCS(=O)(=O)N1CCN(c2ccc(Nc3ncc(C(N)=O)c(NC4CC4)n3)cc2)CC1` as the compound, how does the Potency read?
Answer: Its Potency is 0.93 µM (active).

Question: Which Potency does the source give for `COc1nsc(NC(=O)N2C[C@H]3CC(N(C)c4ncnc5[nH]ccc45)C[C@H]3C2)n1` (some centres undefined) here?
Answer: The Potency was 0.432 µM (active).

Question: For `Cc1cnc(Nc2ccc(OCCN3CCCC3)cc2)nc1Nc1cccc(S(=O)(=O)NC(C)(C)C)c1`, which Potency is on record?
Answer: Its Potency is 3.56 µM (active).

Question: With `Cc1cnc(Nc2ccc(CN3CCOCC3)cc2)nc1Nc1cccc(S(=O)(=O)NC(C)(C)C)c1` as the compound, how does the Potency read?
Answer: Its Potency is 5.43 µM (active).

Question: Which Potency does the source give for `N#CCNC(=O)c1ccc(-c2ccnc(Nc3ccc(N4CCOCC4)cc3)n2)cc1` here?
Answer: Its Potency is 4.48 µM (active).

Question: With `O=C(Nc1nc2cccc(-c3ccc(CN4CCS(=O)(=O)CC4)cc3)n2n1)C1CC1` as the compound, how does the Potency read?
Answer: The Potency was 15.3 µM (active).

Question: Which Potency does the source give for `Cc1cc(Nc2nc(N[C@@H](C)c3ccc(F)cc3)c(C#N)cc2F)n[nH]1` here?
Answer: The Potency was 1.08 µM (active).

Question: With `C=CC(=O)N1C[C@H](Nc2ncnc3[nH]ccc23)CC[C@@H]1C` as the compound, how does the “activity change, negative = inhibition” value read?
Answer: The value was -26.6% (inactive).

Question: For `C1=C/COCc2cc(ccc2OCCN2CCCC2)Nc2nccc(n2)-c2cccc(c2)COC/1`, which Potency is on record?
Answer: Its Potency is 2.16 µM (active).

Question: With `CN(C)c1ccc(Nc2nc(N)n(C(=O)c3c(F)cccc3F)n2)cc1` as the compound, how does the Potency read?
Answer: Its Potency is 6.58 µM (active).

Question: With `CC(C)N(CCC(=O)c1ccc2ccccc2c1)Cc1ccccc1` as the compound, how does the Potency read?
Answer: The Potency was 14.2 µM (active).

Question: With `CCC[C@H](NC(=O)/C(C#N)=C/c1cccc(Br)n1)c1ccccc1` as the compound, how does the Potency read?
Answer: Its Potency is 7.39 µM (active).

Question: With `O=C(Nc1ccnc(NC(=O)C2CC2)c1)c1c(Cl)cccc1Cl` as the compound, how does the Potency read?
Answer: The Potency was 4.48 µM (active).

Question: Which Potency does the source give for `CC(=O)Nc1cc(Oc2ccc3c(nc(Nc4ccc(F)cc4F)n3C)c2C)ccn1` here?
Answer: Its Potency is 0.37 µM (active).

Question: With `Cc1cnc(Nc2cccc(CN3CCOCC3)c2)nc1Nc1cccc(S(=O)(=O)NC(C)(C)C)c1` as the compound, how does the Potency read?
Answer: The Potency was 10 µM (active).

Question: For `N#C/C(=C\c1ccc(O)c(O)c1)C(=O)NCc1ccccc1`, which “activity change, negative = inhibition” value is on record?
Answer: The value was -0.854% (inactive).

Question: For `Fc1cc(-c2cccc3ncc(-c4cnn(C5CCNCC5)c4)nc23)cc(F)c1CN1CCOCC1`, which Potency is on record?
Answer: The Potency was 17.9 µM (active).

Question: For `CC(C)(C)c1nc2c3cc[nH]c(=O)c3c3cc(F)ccc3c2[nH]1`, which Potency is on record?
Answer: The Potency was 1.26 µM (active).

Question: Which Potency does the source give for `C[C@@]12O[C@@H](C[C@]1(O)CO)n1c3ccccc3c3c4c(c5c6ccccc6n2c5c31)CNC4=O` here?
Answer: Its Potency is 0.415 µM (active).

Question: With `Cc1cc(Nc2cc(NC(=O)c3c(Cl)cccc3Cl)ccn2)nc(N)n1` as the compound, how does the Potency read?
Answer: Its Potency is 2.16 µM (active).

Question: Which Potency does the source give for `CCS(=O)(=O)N1CC(CC#N)(n2cc(-c3ncnc4[nH]ccc34)cn2)C1` here?
Answer: Its Potency is 1.31 µM (active).

Question: With `Cc1cc(Nc2nc(N[C@@H](C)c3ncc(F)cn3)ncc2Cl)n[nH]1` as the compound, how does the Potency read?
Answer: The Potency was 1.47 µM (active).

Question: Which Potency does the source give for `CNS(=O)(=O)CC1CCC(N(C)c2ncnc3[nH]ccc23)CC1` (centres undefined) here?
Answer: Its Potency is 4.66 µM (active).

Question: For `CN1CCN(c2cccc(Nc3nc4c(-c5ccc(S(C)(=O)=O)cc5)cccn4n3)c2)CC1`, which Potency is on record?
Answer: The Potency was 3.06 µM (active).

Question: Which Potency does the source give for `CC[C@@](C)(Nc1ccnc(-c2c[nH]c3ncccc23)n1)C(=O)NCC(F)(F)F` here?
Answer: Its Potency is 8.29 µM (active).

Question: Which Potency does the source give for `N#CC[C@H](C1CCCC1)n1cc(-c2ncnc3[nH]ccc23)cn1` here?
Answer: Its Potency is 0.861 µM (active).
